High-throughput results deposited in PubChem BioAssay by NMMLSC.
Granule exo inh = blocks lytic granule exocytosis | AID 651702 | TALL-104 LAMP-1 surface exposure, flow cytometry; cells stimulated with thapsigargin and PMA | 360,000 compounds, 0.66% hits | inhibition, % at 10 µM;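 active = inhibition above about 55%, limit read from the data; inconclusive = no clear call, values can overlap the other calls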
Myeloid diff 2 = compounds promoting myeloid differentiation; ER-HoxA9 myeloid progenitors, lysozyme-GFP differentiation, flow cytometry; calls only at 10 µM; 360,000 compounds, 1% hits;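 active = normalized GFP-positive differentiation at or above the plate's own cutoff, the solvent-only control mean plus 3 SD; inconclusive = no clear call, values can overlap the other calls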;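 also: cells exposed to compound for four days before flow analysis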
ABCB6 inh MLPCN = blocks the human ABCB6 transporter; Q9NP58; K562-ABCB6 porphyrin accumulation, flow cytometry, 1 h; hits give low values; fluorescence ratio to DMSO, % at 10 µM; 360,000 compounds, 0.19% hits;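 active = fluorescence ratio to DMSO below 75%, the collection mean minus 3 SD; inconclusive = too few cells collected in the well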;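 also: signal is porphyrin accumulated inside mitochondria; 100% equals median channel fluorescence of DMSO control wells; lower ratio means ABCB6 inhibition with less porphyrin fluorescence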
Target sequence (Q9NP58 whole entry, looked up): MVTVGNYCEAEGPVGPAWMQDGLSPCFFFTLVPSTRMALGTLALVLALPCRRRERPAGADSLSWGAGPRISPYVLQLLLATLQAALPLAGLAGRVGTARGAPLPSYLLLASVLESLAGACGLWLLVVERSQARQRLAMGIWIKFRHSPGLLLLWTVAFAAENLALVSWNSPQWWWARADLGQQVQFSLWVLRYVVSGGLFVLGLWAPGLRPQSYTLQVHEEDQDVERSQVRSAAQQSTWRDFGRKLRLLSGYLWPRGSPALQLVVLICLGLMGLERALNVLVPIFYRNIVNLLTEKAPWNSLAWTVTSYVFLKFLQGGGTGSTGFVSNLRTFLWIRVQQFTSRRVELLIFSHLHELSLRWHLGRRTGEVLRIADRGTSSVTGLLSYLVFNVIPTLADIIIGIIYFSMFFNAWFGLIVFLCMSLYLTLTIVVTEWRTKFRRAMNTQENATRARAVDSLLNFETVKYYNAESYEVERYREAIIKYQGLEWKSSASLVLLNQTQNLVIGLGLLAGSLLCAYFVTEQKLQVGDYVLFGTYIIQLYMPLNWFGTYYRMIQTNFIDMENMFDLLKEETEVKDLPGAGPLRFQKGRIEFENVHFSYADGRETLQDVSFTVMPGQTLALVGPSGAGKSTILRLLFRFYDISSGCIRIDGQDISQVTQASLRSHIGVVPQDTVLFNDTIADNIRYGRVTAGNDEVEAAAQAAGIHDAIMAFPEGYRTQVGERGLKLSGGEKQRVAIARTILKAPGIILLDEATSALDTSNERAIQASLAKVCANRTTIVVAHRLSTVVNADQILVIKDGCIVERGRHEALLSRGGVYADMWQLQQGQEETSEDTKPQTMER
An asterisk follows results filed as active; i = inactive; ? = inconclusive; nt = not tested or not shown; + = active, no number; ! = repeats disagree. In the library only some 1.8% were active in any assay of this set; here they are far more common.

SMILES	Granule exo inh	Myeloid diff 2	ABCB6 inh MLPCN
COc1ccc(/C=C(\C#N)C(=O)OCC(=O)NC2CC2)cc1	2.1	i	95.0
COc1ccc(NC(C)C(=O)Nc2cccc(S(=O)(=O)N3CCOCC3)c2)cc1OC (centres undefined)	-0.8	i	94.0
Cc1cc(C(=O)NCc2ccco2)on1	-4.2	i	100.0
CC(=O)N1CCN(C(=O)c2ccc(OC3CCN(Cc4ccccn4)CC3)cc2)CC1	10.4	i	101.0
Cc1ccc(/C=C2\SC(=S)N(CCCC(=O)N3CCOCC3)C2=O)cc1	0.6	+	93.0
CCOC(=O)[C@]12CCC=C1N(Cc1ccco1)C(=O)[C@H](CC(=O)N1CCOCC1)C2	-5.2	i	104.0
Cc1nc2ccc(NC(=O)c3ccc(C)c(S(=O)(=O)N4CCOCC4)c3)cc2s1	3.0	i	92.0
Nc1ccccc1Nc1cc(-c2ccccc2)[nH]n1	1.9	+	123.0
COc1ccc(CSc2ccc(S(=O)(=O)N3CCCC3)cn2)cc1F	24.9	i	95.0
O=C(c1ccc2c(c1)OCCO2)C1CCN(C(=O)Nc2ccccc2F)CC1	11.2	i	93.0
Cc1ccc2nc(/C(C#N)=C/c3ccc(O)c(O)c3)[nH]c2c1	4.8	+	139.0
Cc1ccc2c(c1)C1CN(C)CCC1N2S(=O)(=O)c1cc(C(F)(F)F)ccc1Cl (centres undefined)	10.2	i	109.0
CCCCN(C)C(=O)c1cccc(OC2CCN(CC(C)(C)C)CC2)c1	-1.3	i	100.0
CN1CCN(S(=O)(=O)c2cc([N+](=O)[O-])ccc2Cl)CC1	-7.0	i	103.0
CCOc1ccccc1C(=O)NCC(=O)NNC(=O)c1csc(N2CCOCC2)n1	-4.3	i	97.0
COc1cccc(/C=N/NC(=S)NCCc2ccccc2)c1	57.5*	i	98.0
CC(=O)c1ccc(N2C(=O)CC(N3CCN(S(=O)(=O)c4cc(C)ccc4C)CC3)C2=O)cc1 (centres undefined)	-8.1	i	96.0
O=C(CCCC1=NS(=O)(=O)c2ccccc2N1)Nc1ccccc1	2.3	i	98.0
NNC(=O)c1ccc(Oc2cc(Cl)cc(Cl)c2)o1	3.3	+	93.0
Cc1ccc(S(=O)(=O)NCCN=Cc2ccc(N(C)C)cc2)cc1	0.5	i	106.0
CCOC(=O)N1CCN(S(=O)(=O)c2c(C(=O)N3CCCCC3)c(C)n(C)c2C)CC1	-0.6	+	96.0
Cc1ccc(C)c(OCc2cc(C(=O)N3CC[C@@H]4CCCC[C@H]4C3)no2)c1	-4.8	i	99.0
CC(C)Oc1ccc(S(=O)(=O)N2CCOCC2)cc1NC(=O)C1CCC1	2.0	i	103.0
CCc1ccc(CN(C)C(=O)c2ccc3c(c2)OCCO3)cc1	2.5	+	234.0
Cc1[nH]c2ccccc2c1C(=O)NS(=O)(=O)Nc1ccc(F)cc1	0.0	+	151.0
SMILES	Granule exo inh	Myeloid diff 2	ABCB6 inh MLPCN
Cc1cc(C)c(-c2nc3ccccc3s2)[nH]1	11.5	+	118.0
COC(=O)C1=C(C)OC(N)=C(C#N)C1c1ccccc1 (centres undefined)	-3.5	i	99.0
COc1ccc(NC(=O)c2c(-c3ccccc3)noc2C)c(OC)c1	-0.2	i	103.0
C=CCc1cccc(/C=N/NC(=O)CCC(=O)Nc2ccc(F)cc2)c1O	-6.9	+	96.0
COc1ccc(OCc2ccc(C(=O)NN)cc2)cc1	3.5	i	98.0
CNc1ccc2c3c(cccc13)C(=O)N(C)C2=O	14.7	+	114.0
CN(Cc1ccccc1)C(=O)CCN1C(=O)c2cccc([N+](=O)[O-])c2C1=O	-3.4	i	98.0
Cc1ccc2[nH]c3c(N4CCN(Cc5ccccc5)CC4)ncnc3c2c1	5.8	i	88.0
NNC(=O)c1cccc(COc2ccccc2Br)c1	0.6	+	88.0
COc1ccccc1CC(=O)N1CCN(c2ccccc2)CC1	-6.5	i	99.0
O=C(NCCOc1ccccc1Cl)c1cccc2c1C(=O)c1ccc(Cl)cc1S2(=O)=O	5.7	i	98.0
O=C(CCS(=O)(=O)c1ccc(F)cc1)Nc1ccc(N2CCN(Cc3ccccc3)CC2)cc1	16.1	i	98.0
COc1ccc(CCCNC(=O)C2(C)Cc3c(-c4ccc5c(c4)OCO5)ccnc3O2)cc1 (centres undefined)	7.8	i	98.0
O=C(/C=C/c1ccccc1F)c1cccc([N+](=O)[O-])c1	85.4*	i	108.0
CCC(C)NC(=O)c1cn(-c2cccc(OC)c2)c(=O)c2ccccc12 (centres undefined)	-3.5	i	95.0
COc1ccc(/C=C2\SC(=S)N(CC(=O)N3CCN(C)CC3)C2=O)cc1	5.5	i	103.0
Cc1ccc(C2=NC(C)(C)N=C2SCC(=O)Nc2ccc(Cl)cc2)cc1	-0.2	i	66.0*
CCCCCCC(=O)NNC(=O)c1c(O)c2ccccc2n(CC)c1=O	2.9	i	91.0
O=C(CCS(=O)(=O)c1ccccc1)Nc1ccc(N2CCN(Cc3ccccc3)CC2)cc1	-8.6	+	79.0
CCOc1ccc(CN(C)CC(=O)Nc2ccc([N+](=O)[O-])cc2Cl)cc1	0.0	+	92.0
COCCN(C(=S)Nc1ccc(C)cc1C)C(C)c1ccco1 (centres undefined)	3.2	i	95.0
O=C(/C=C/c1ccc([N+](=O)[O-])cc1)Nc1cccc(C(=O)Nc2ccccc2C(=O)O)c1	-6.2	+	123.0
Cc1ccc(NC(=O)c2ccc3nsnc3c2)c(C)c1	-1.9	i	98.0
O=C(O)COc1ccc(/C=C/c2nc(-c3ccccc3O)n[nH]2)cc1	7.9	i	103.0
CC(=O)Nc1ccccc1OCC(=O)N(Cc1ccccc1)C(C)C	-5.6	+	96.0
SMILES	Granule exo inh	Myeloid diff 2	ABCB6 inh MLPCN
COc1cnc(-c2ccccn2)nc1N(C)C	0.9	+	95.0
Cc1cccc(NC(=O)c2c(O)c3ccccc3n(C)c2=O)c1	-24.2	i	84.0
O=C(Nc1cnc2ccccc2c1)N1CCCCC1	-2.7	i	84.0
Nc1ccc2sc(N)nc2c1	-2.9	+	91.0
CCOC(=O)/C(C#N)=C\C=C1C=CN(C)C=C1	-1.4	+	101.0
CCOC(=O)N1CCN(C(=O)c2cnn3c(C(F)F)cc(-c4ccc(C)cc4)nc23)CC1	1.9	i	98.0
CCS(=O)(=O)CCSc1nc(C)cc(C)c1C#N	-3.5	i	82.0
CC(=O)Nc1cc(-c2cccc(C(=O)NCCN(C)C)c2)cn2c(-c3ccccc3)cnc12	0.0	i	101.0
Cc1ccccc1S(=O)(=O)NC(=O)C1(C)CCN1C(=O)COc1ccc(Cl)cc1 (centres undefined)	-1.3	i	104.0
CSc1ccccc1C(=O)N(C)C(c1ccccc1)c1ccccc1	43.0	i	100.0
CCOC(=O)c1ccc(NC(=O)c2ncn3c2C(=O)NC[C@H]3C)cc1	-3.6	i	97.0
CCOc1ccccc1N1CC(C(=O)Nc2cc(Cl)ccc2-n2cncn2)CC1=O (centres undefined)	0.9	i	101.0
CCN(CC)c1ccc2cc(C(=O)NCc3ccc(F)cc3)c(=N)oc2c1	38.0	i	196.0
Cc1cc(C)c(S(=O)(=O)N2CCCCC2CCNC(=O)C(=O)NC2CC2)c(C)c1 (centres undefined)	-4.2	+	83.0
